esBAF inh: inhibitors of esBAF chromatin remodeling in mouse ES cells. Bmi1-luciferase knock-in reporter, 24 h; 100% = twice the neutral-well signal. AID 602393. reporter increase, % at 12.5 µM. 2% of 350,000 active; in the data active means activation above about 40%; inconclusive means no clear call, values can overlap the other calls;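 further: 0% = median of the plate's neutral control wells and 100% = double that signal; a rise in the Bmi1 reporter signal indicates esBAF inhibition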
Statin myotox sup: protects C2C12 myotubes from simvastatin toxicity | ATP luminescence, 48 h; scaled: DMSO 0, geranylgeraniol control 100 | rescue of ATP level, % at 7.49 µM | 0.78% of 330,000 active | AID 602340;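 active means mean ATP rescue above about 67%, or every replicate alone reaching that limit, limit read from the data, passing the limit was not always enough; inconclusive means no clear call, values can overlap the other calls; inactive means mean under the limit and some replicate under it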;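 further: myotubes were challenged with 10 µM simvastatin during compound exposure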
MITF act: activators of MITF-driven TRPM1 promoter activity in SK-MEL-5 cells | AID 588334 | activation, % at 12.5 µM | SK-MEL-5 TRPM1-promoter luciferase, 24 h; % of positive control, neutral wells = 0 | 0.75% of 300,000 active;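 active means mean activation of at least 80% with every replicate also reaching 80%; inconclusive means mean reaches 80% but some replicate falls short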;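 further: 0% = neutral control wells and 100% = parthenolide positive control wells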
Wnt act: activates Wnt/beta-catenin signaling in a reporter cell assay | AID 743398 | 1.2% of 300,000 active | activation, % at 9.35 µM | activator, plate reader; in the data active means activation above about 30%, passing the limit was not always enough; inconclusive means no clear call, values can overlap the other calls;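 further: 0% = neutral control wells and 100% = positive control wells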
Numbers without * were called inactive; ? = inconclusive; . = no result shown. This is a sample that favours compounds with a hit; in the whole collection about 3% have one here.

SMILES | esBAF inh | Statin myotox sup | MITF act | Wnt act
Cc1nc(C)c(-c2ccc(SCC(=O)Nc3ccccc3)nn2)s1 | 3.8 | -6.2 | 2.0 | 1.0
Cc1ccc2oc(-c3ccc(NC(=O)CC(C)C)cc3)nc2c1 | 50.4* | -12.3 | 100.7* | 15.8
O=C(Nc1ccc(-c2nc3cccnc3s2)cc1)c1ccc(Cl)nc1 | 18.6 | 8.7 | 89.2* | 7.7
O=C(Nc1ccc(F)cc1Cl)c1ccc2c(=O)n3c(nc2c1)CCC3 | ? | 0.2 | 101.5* | 28.7
Cc1onc(-c2ccccc2Cl)c1C(=O)NCc1nc(-c2ccccc2)no1 | 0.3 | 159.3* | -12.5 | -2.7
COc1ccc(-c2ccc(SCC(=O)NC3CCCCC3)nn2)cc1 | 15.9 | 21.3 | 35.0 | 19.7
COc1cc(C(=O)Nc2ccc(S(=O)(=O)N(C)c3ccccc3)cc2)cc(OC)c1OC | . | . | -19.0 | 0.6
CCCCC(=O)Nc1cc(C(=O)NCCc2ccccc2)ccc1Cl | ? | -6.6 | 125.8* | .
C[C@H](CO)N1C[C@H](C)[C@H](CN(C)Cc2ccc(C(=O)O)cc2)Oc2ccc(NC(=O)C3CCCCC3)cc2CC1=O | 0.3 | -7.7 | . | .
NC(=O)c1sc2nc3c(cc2c1N)CCC3 | 22.3 | -6.4 | 67.6 | 19.0
CCOC(=O)c1sc(NC(=O)Nc2ccc(Cl)cc2)nc1C | 61.3* | -19.9 | . | 39.3*
C(#Cc1ccc2c(c1)COc1c3ccccc3nn1-2)c1ccccc1 | 63.5* | -16.7 | 100.4* | 31.6*
CC(C)(C)C(=O)Nc1ccc(-c2csnn2)cc1 | ? | -29.1 | 67.0 | 29.8
C[C@H]1CN([C@@H](C)CO)C(=O)c2cc(-c3cncnc3)cnc2O[C@H]1CN(C)C(=O)Cc1ccccn1 | -3.1 | 7.5 | . | .
CCOC(=O)c1cnc2c(-c3ccccc3)cnn2c1C | . | . | 73.0 | 56.3*
O=C(Nc1ccccc1)C1=C[C@H](c2ccccc2)C[C@H](OCCCCO)O1 | 51.1* | 0.2 | 67.7 | 33.0*
CO[C@H]1CN(C)C(=O)c2ccc(NC(C)=O)cc2OC[C@@H](C)N(C(=O)CC2CC2)C[C@H]1C | -4.8 | -11.1 | . | .
C[C@@H]1CCCCO[C@@H](CN(C)C(=O)CCC(F)(F)F)[C@H](C)CN([C@H](C)CO)C(=O)c2cc(NS(=O)(=O)c3ccc(Cl)cc3)ccc2O1 | 31.1 | . | . | .
CC1CCC(NC(=O)CCC(=O)N2CC(C)Oc3ccccc32)CC1 (stereo unspecified) | 55.1* | 8.0 | 61.8 | 10.9
N/C(=N\OC(=O)COc1ccc(Cl)cc1Cl)c1cccnc1 | 56.4* | 2.9 | 141.6* | 29.7
Cc1ccc(S(=O)(=O)Nc2cccc3c2O[C@@H](CN(C)Cc2ccc(C(F)(F)F)cc2)[C@H](C)CN([C@@H](C)CO)C3=O)cc1 | 1.4 | 77.6* | . | .
COc1cccc(OC)c1C(=O)Nc1ccc2c(c1)Cc1ccccc1-2 | . | . | 18.7 | 1.3
CCOc1ccc(-c2c(=O)n(O)c3ccccc3[n+]2[O-])cc1 | ? | 10.0 | 54.3 | 56.1*
CCCOc1ccc(C(=O)Nc2ccc3c(c2)OCO3)cc1 | 20.3 | -24.8 | 68.2 | 42.6*
OCCc1ccc(-c2ccc(Cl)cc2)o1 | 51.6* | 61.1 | 53.9 | 1.0
SMILES | esBAF inh | Statin myotox sup | MITF act | Wnt act
O=C(O)c1ccc(NC(=S)NC(=O)c2ccc(-c3ccccc3)cc2)cc1 | 27.6 | -4.5 | 4.5 | -0.4
COc1ccccc1CNc1nc2cc(-c3ccccc3C)sc2c(=O)n1C | 10.3 | -5.1 | . | -2.7
CSc1nc(Sc2ccccc2)c2ccccc2n1 | -0.1 | 17.3 | 12.5 | .
C[C@H](CO)N1C[C@H](C)[C@H](CN(C)Cc2ccc(-c3ccccc3)cc2)Oc2ccc(NC(=O)CCCCCC(=O)Nc3ccccc3N)cc2CC1=O | -3.3 | 25.1 | . | .
COc1cccc(NC(=O)Cn2c(=O)n(C)c(=O)c3sc4c(c32)COC(C)(C)C4)c1 | 8.9 | 135.9* | 3.3 | 0.0
Cc1noc(C)c1S(=O)(=O)Nc1ccc2c(c1)CC(=O)N([C@H](C)CO)C[C@@H](C)[C@@H](CN(C)Cc1ccc(-c3ccccc3)cc1)O2 | -0.5 | 98.0* | . | .
O=C(C[C@H]1CC[C@@H]2[C@H](COC[C@@H](O)CN2Cc2ccc3c(c2)OCO3)O1)N1CCOCC1 | 4.9 | 19.4 | . | .
O=C(Nc1ccccc1F)N[C@H]1CC[C@@H](CCNS(=O)(=O)c2ccc(Cl)cc2)O[C@@H]1CO | 3.8 | 23.0 | . | .
O=C(Nc1ccc2c(c1)OCCO2)c1cc2sccc2n1Cc1ccccc1 | 49.1* | -9.8 | 14.4 | 0.9
O=C(/C=C/c1nc2ccccc2s1)N1CCCCCC1 | 32.4 | -0.9 | 100.4* | 10.2
O=C(Cc1ccccc1)Nc1ccc2c(c1)CCC2 | . | . | 31.5 | 12.0
Cn1c(=S)oc2ccccc21 | -3.8 | 88.8* | -1.1 | -1.5
CCCNC(=O)c1noc2c1CCc1ccccc1-2 | ? | -5.8 | ? | 11.0
CN1[C@H](C(=O)NC2CCCCC2)[C@@H](CO)[C@@H]2Cn3c(ccc(/C=C/c4ccccc4)c3=O)[C@@H]21 | 5.3 | -6.0 | . | .
Cc1cc(OCC#N)nc(N)n1 | 1.8 | 1.5 | 2.4 | -1.5
COC1CCN(C(=O)c2cc(COc3cc(C)ccc3C)on2)CC1 | 28.7 | -14.9 | . | 13.8
CC(=O)Nc1ccc(-c2cc(N)n(-c3ccccc3)n2)cc1 | . | . | 48.1 | 44.4*
Cc1cc(C(=O)Nc2ccc3[nH]ccc3c2)no1 | 26.1 | -9.2 | 63.6 | 58.8*
O=C(Nc1ccc2c(c1)oc1ccccc12)N1CCOCC1 | 59.8* | -30.2 | 55.9 | .
O=C1c2ccccc2-c2onc3ccc(Oc4ccccc4)c1c23 | -67.4 | 100.2* | -96.5 | 4.4
Clc1ccc(-c2cc(COc3ccccc3)on2)cc1 | 50.5* | 4.6 | 69.8 | 9.1
O=C(Nc1ccc2c(c1)Cc1ccccc1-2)c1ccco1 | 6.9 | -6.3 | 151.2* | 48.2*
CSc1nc2ccc(NC(=O)c3ccco3)cc2s1 | . | . | 87.9* | .
CCOC(=O)c1cccc(-c2c(-c3ccccc3)ncc3cc(OC)c(OC)cc23)c1 | 66.8* | 15.9 | 97.4* | -0.9
C[C@H](CO)N1C[C@H](C)[C@@H](CN(C)C(=O)C2CCCCC2)Oc2ncc(/C=C/c3ccccc3)cc2C1=O | -0.8 | 10.4 | . | .
SMILES | esBAF inh | Statin myotox sup | MITF act | Wnt act
Cc1c(N=Cc2c(O)n(Cc3ccco3)c(=O)c3ccccc23)c(=O)n(-c2ccccc2)n1C | 1.4 | 114.4* | -6.1 | -3.7
Cc1ccc(C)c(S(=O)(=O)N2CCC(c3nc4c(nnn4Cc4ccc5c(c4)OCCO5)c(=O)[nH]3)CC2)c1 | 2.6 | 77.1* | -8.6 | -2.3
CC(=O)OC[C@H]1O[C@@H](n2ncc(=O)[nH]c2=O)[C@H](OC(C)=O)[C@@H]1OC(C)=O | 48.0* | 6.2 | . | .
CCN1CCC2(CC1)Oc1c(OC)cccc1C1CC(c3cccnc3)=NN12 (stereo unspecified) | . | . | . | 36.3*
CCCNC(=O)Nc1nc2ccccc2s1 | . | . | 125.5* | ?
Cc1cc(C)cc(NC(=O)c2ccc3nc[nH]c3c2)c1 | 24.0 | 1.6 | 28.5 | 5.6
CCc1ccc(-c2csc(NC(=O)C3=COCCO3)n2)cc1 | 74.7* | -15.9 | 82.3* | ?
Cc1cccc(-n2ncc3c(N(C)Cc4ccccc4)ncnc32)c1 | 53.3* | -3.8 | 78.6 | ?
C/C(CC(=O)NCc1ccccc1Cl)=N/NC(=O)c1ccccn1 | 44.4* | 2.2 | 11.5 | -0.6
O=C(C[C@@H]1CC[C@@H]2[C@H](COC[C@H](O)CN2C(=O)Nc2ccccc2)O1)NC1Cc2ccccc2C1 | -1.2 | 0.1 | . | .
Cc1ccc(C(O)CN2C3=NCCN3c3ccccc32)cc1 (stereo unspecified) | -10.4 | 121.4* | 4.3 | .
CCCCn1c(O)c(/C=C/C=C/C=Nc2ccccc2)sc1=S | . | . | -1.4 | -0.1

Screening data deposited in PubChem BioAssay by Broad Institute.
